Measured values from PubChem BioAssay (NCI).
Where “and” joins values, the source holds several entries; their conditions need not be identical. Equal values may be shown once. This is part of a sample that, as a whole, favours compounds with a hit. Of some 79,000 tested, about 15% had one in any assay. Cut-off read from the data, not from the text of the source: active = growth inhibition above about 70%; inactive = the rest.

Columns and labels:
[1] = NCI Yeast Anticancer Drug Screen. Data for the rad50 strain (AID 155);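 note: 0% = growth of vehicle-only cultures of the same strain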; details: S. cerevisiae rad50 strain growth inhibition, stronger effect = higher value; at 50.0 µM unless noted
In short: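 Relative growth inhibition (compound vs vehicle) was measured in yeast with a defined repair-gene alteration.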

[2] = NCI Yeast Anticancer Drug Screen. Data for the mec2-1 strain (AID 157); details: S. cerevisiae mec2-1 strain, stronger effect = higher value; at 50.0 µM unless noted
In short: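 Compounds were applied to mec2-1 yeast cells. Their growth was then compared with that of vehicle-treated cultures to give growth inhibition.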

[3] = NCI Yeast Anticancer Drug Screen. Data for the sgs1 mgt1 strain (AID 161);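 note: 0% = growth of cultures given vehicle only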; details: S. cerevisiae sgs1 mgt1 strain, stronger effect = higher value; at 50.0 µM unless noted
In short: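 Compounds are added to genetically altered yeast, and growth is compared with cultures given vehicle alone to give percent inhibition.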

[4] = NCI Yeast Anticancer Drug Screen. Data for the cln2 rad14 strain (AID 165);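 note: 0% = growth equal to vehicle treated cultures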; details: S. cerevisiae cln2 rad14 strain, stronger effect = higher value; at 50.0 µM unless noted
In short: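 Strain: cln2 rad14 yeast, altered in cell cycle control and DNA damage repair. Read-out: growth inhibition vs vehicle.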

[5] = NCI Yeast Anticancer Drug Screen. Data for the bub3 strain (AID 167); details: S. cerevisiae bub3 mutant strain, stronger effect = higher value; at 50.0 µM unless noted
In short: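 Screening used yeast with an engineered genetic alteration affecting cell cycle control. Compound-exposed cultures were compared with vehicle cultures, and reduced growth was taken as inhibition.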

[6] = NCI Yeast Anticancer Drug Screen. Data for the mlh1 rad18 strain (AID 175); details: S. cerevisiae mlh1 rad18 strain growth inhibition, stronger effect = higher value; at 50.0 µM unless noted
In short: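 A repair-deficient yeast strain is exposed to test compound, and growth is scored relative to vehicle-treated controls.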

Measured: growth inhibition

CN(C)C(=O)Sc1cccc([N+](=O)[O-])c1
inactive: [1] 9.5% | [2] -14.9% | [3] -21.8% | [4] -38.3% | [5] 10.5% | [6] -25.6%

CSC1=NC(C(N)=O)C(N)N1C (centres undefined)
inactive: [1] -3.1% | [2] -16.4% | [3] 6.3% | [4] 17.4% | [5] 1.35% | [6] 12%

O=C1C2(c3ccccc3)CCC1(c1ccccc1)C(c1ccccc1)=C2c1ccccc1
inactive: [1] 40.1% | [2] 26.9% | [3] 7.25% | [4] 23.9% | [5] 3.05% | [6] 37.5%

CC1(C)C=C(C(c2cccc([N+](=O)[O-])c2)N2CCCCC2)C(=O)c2ccccc21 (centres undefined)
inactive: [1] -26.9% | [2] -10.7% | [3] -13.2% | [4] -40.9% | [5] -0.9% | [6] -13.3%

CC(O)(c1ccccc1)c1ccccc1
inactive: [1] -13.3% | [2] -1.75% | [3] -25.6% | [4] -16.8% | [5] -2.3% | [6] -33.3%

Cc1cccc(C2=N/C(=C\c3ccc(N(C)C)cc3)C(=O)O2)c1
inactive: [1] 20.2% | [2] 6% | [3] 7.7% | [4] 18.2% | [5] 3.05% | [6] -6.1%

CCCc1cc(Cl)ccc1OCC(=O)O
inactive: [1] 32.4% | [2] 18.9% | [3] 14.1% | [4] 11.6% | [5] 20.5% | [6] 10.3%

CCOC(=O)c1ccc2c(c1)C(=O)c1cc([N+](=O)[O-])ccc1-2
inactive: [1] 2.85% | [2] 13.2% | [3] 4.8% | [4] 10.6% | [5] 26.7% | [6] 23.1%

C/C(CC1(O)C(=O)Nc2ccccc21)=N\O (centres undefined)
inactive: [1] -1.95% and -34.7% | [2] -8.5% and -46.1% | [3] -30.6% | [4] 8.6% | [5] -16.2% | [6] 6.55% and -10%

O=C(CCS(=O)(=O)CCC(=O)c1ccccc1)c1ccccc1
inactive: [1] -12.3% | [2] 11.8% | [3] 2.25% | [4] -6.35% | [5] -4.4% | [6] 3.1%

COc1ccc(Nc2nc3ccccc3nc2-c2cccs2)cc1OC
inactive: [1] -5.8% | [2] -2% | [3] 13.9% | [4] 9.3% | [5] -0.7% | [6] -23.4%

CC(C)N(C(C)C)S(C)(=O)=O
inactive: [1] -0.3% | [2] -0.5% | [3] -3.9% | [4] -17.8% | [5] 10.3% | [6] 3.1%

CCOP(=O)(OCC)/C(=C\n1c(=S)[nH]c2cc(C)ccc21)C(=O)OC
inactive: [1] -34.1% | [2] -27.7% | [3] 13.3% | [4] -4.4% | [5] -2.5% | [6] 31.3%

N#CCCC(CC#N)N1CCN(CCO)CC1 (centres undefined)
inactive: [1] -35.1% | [2] -43.9% | [3] -18.7% | [4] -21.2% | [5] -0.95% | [6] -39.4%

CN(c1ccccc1)c1c(Cl)c(=O)oc2c1ccc1nc(-c3ccccc3)sc12
inactive: [1] 44.6% | [2] 24.8% | [3] 35.7% | [4] 43.5% | [5] -4.3% | [6] 32.9%

CC(=O)c1cccc(NC(=O)Nc2ccc(F)c([N+](=O)[O-])c2)c1
inactive: [1] 7.3% | [2] 22.9% | [3] 21.9% | [4] 3.25% | [5] 36.5% | [6] 2.75%

COC1/C=C/OC2(C)Oc3c(C)c(O)c4c(c3C2=O)C(=O)C([N+](=O)[O-])=C(NC(=O)C(C)=C/C=C\C(C)C(O)C(C)C(O)C(C)C(OC(C)=O)C1C)C4=O (centres undefined)
inactive: [1] 21.7% | [2] 10.4% | [3] 29.4% | [4] 19.6% | [5] 24.4% | [6] 29.6%

C=C1C(=O)OC2CC1C(OC(C)=O)CC1(C)OC1CCC1(C)OC1CCC2(C)O (centres undefined)
inactive: [1] -4.4% | [2] -0.1% | [3] 1.05% | [4] -2.7% | [5] -9.55% | [6] -3.4%

C=CCOC(=O)NC(CC(C)C)C(=O)NCC(N)=O (centres undefined)
inactive: [1] -10.4% | [2] 1.9% | [3] -4.3% | [4] -10.9% | [5] -45.5% | [6] -28%

CC(=O)OC/C(=C/C#N)C1CCC2C3CC=C4CC(OC(C)=O)CCC4(C)C3CCC12C (centres undefined)
inactive: [1] 15.6% | [2] -1.25% | [3] -3.75% | [4] -12.8% | [5] -2.15% | [6] 8.65%

CC(=O)OCC1OC(n2c(-c3ccccc3)c(N=Nc3ccc(C)cc3)c(C)c(C#N)c2=S)C(OC(C)=O)C(OC(C)=O)C1OC(C)=O (centres undefined)
inactive: [1] -22.6% | [2] -25.1% | [3] -22.9% | [4] 4.05% | [5] -4.9% | [6] 1.1%

Cn1nnnc1NCc1ccccc1
inactive: [1] -2.55% | [2] 5.35% | [3] -5.85% | [4] -24.6% | [5] -2% | [6] 5.15%

COc1cccc(C2c3cc4c(cc3OC(NNS(=O)(=O)c3ccc(C)cc3)C2C)OCO4)c1OC (centres undefined)
inactive: [1] 3.75% | [2] 4.55% | [3] 10.3% | [4] 8.05% | [5] 36.9% | [6] 18.2%

CC(=O)C1=CC2(OC3CCC(O)(C(=O)CO)C(C)O3)C(=O)c3c(cc4cccc(O)c4c3O)CC2C(O)C1O (centres undefined)
inactive: [1] -6.2% | [2] -1.05% | [3] 2.9% | [4] -21.2% | [5] 20.8% | [6] 9.65%

CC(=O)OC1CCC(=O)C2C(C(=O)O)CCCC12 (centres undefined)
inactive: [1] 6.9% | [2] -21.8% | [3] -19.2% | [4] -6.1% | [5] -1.75% | [6] 0.25%

Cc1sc2ccccc2[n+]1CCC(=O)O
inactive: [1] -23.1% | [2] -14% | [3] -38.6% | [4] -72.8% | [5] -14.8% | [6] -7.65%

Cc1ccc(C)n1-c1ccccc1
inactive: [1] -12.6% | [2] -37.5% | [3] -7.75% | [4] 9% | [5] -8.2% | [6] -19.4%

CC#CC#C/C(=C/C=CC(=O)OC)SC
inactive: [1] 1.95% | [2] -18.9% | [3] 13.7% | [4] 12.3% | [5] 6.6% | [6] -38.2%

CCOC(=O)c1nc2ccccc2c(=O)[nH]1
inactive: [1] -1.85% | [2] -5% | [3] 1.5% | [4] -32.9% | [5] -8.6% | [6] -2.5%

CCN(CC)CCNC(=O)c1ccc(I)cc1
inactive: [1] -43.4% | [2] -14.8% | [3] -0.9% | [4] -25.6% | [5] -4.35% | [6] -30.9%

COc1cccc(/C=C/c2cnc3ccccc3n2)c1OC
inactive: [1] -1.25% | [2] 13.8% | [3] -10.2% | [4] 10.7% | [5] -6.7% | [6] -52.1%

CS(=O)(=O)c1ncc(Br)cn1
inactive: [1] 15.6% | [2] -6.85% | [3] 5.45% | [4] 17.1% | [5] 6.4% | [6] 7.75%

CN(C)CC1(C)CC/C(=C\c2ccc3c(c2)OCO3)C1=O (centres undefined)
inactive: [1] 58.4% | [2] 30.4% | [3] 45% | [4] 51.9% | [5] 29.9% | [6] 56%

S=C(Nc1ccc2c(c1)oc1ccccc12)c1cccs1
inactive: [1] 35.1% | [2] 16.6% | [3] -36.2% | [4] -7.25% | [5] -9.6% | [6] -4.6%

CC1(C)CC(=O)C=C(NCc2ccccc2)C1
inactive: [1] -0.95% | [2] -2.6% | [3] -8.35% | [4] -24.9% | [5] -19.1% | [6] 11.2%

NN1CCN(CCO)CC1
inactive: [1] -0.1% | [2] -39.6% | [3] -3.3% | [4] 12.2% | [5] -4% | [6] 21.6%

COC(=O)C(=O)C1CCc2ccc3ccccc3c2C1=O (centres undefined)
inactive: [1] -5.8% | [2] 2.3% | [3] 24.2% | [4] -4.65% | [5] 2.3% | [6] 38.5%

Cc1ccccc1C(=O)NC(O)(C(F)(F)F)C(F)(F)F
inactive: [1] 2.4% | [2] 10.2% | [3] 14.6% | [4] 32.9% | [5] 16.9% | [6] 5.05%

O=C1CN(C2OC(CO)C(O)C2O)C(=O)NC1=O (centres undefined)
inactive: [1] 41.8% | [2] 14.2% | [3] 55.2% | [4] -11.2% | [5] 9.15% | [6] 24.4%
